# Measured values reported in PubChem BioAssay AID2673 (National Center for Advancing Translational Sciences (NCATS), 2010).
# Inconclusive results are not listed. Values without a mark were called inactive. Active and inactive are the calls of the source. Calls follow the shape of the dose curve; as a rule, active = well fitted activation curve with a large enough effect; inconclusive = small, poorly fitted or top-dose-only effect; inactive = no such curve, though single readings can be large or run the other way.
# Test: qHTS Multiplex Assay to Identify Dual Action Probes in a Cell Model of Huntington: Cytoprotection confirmation (ATP)
# Settings: PC12 HttQ103 induced, ATP luminescence 40 h; series mostly up to 46.1 µM; cytoprotection, positive = protection: at the top concentration
# Text: NIH Chemical Genomics Center [NCGC]
# NIH Molecular Libraries Probe Production centers Network [MLPCN]
# Assay Submitter (PI): Wei Zheng
# Huntington's disease is a neurodegenerative disorder caused by a trinucleotide repeat expansion in Exon 1 of the Huntingtin gene. The CAG trinucleotide encodes glutamine and polyglutamine expansions cause cell death in selective areas of the brain. Huntington polyglutamine repeats have the tendency to form aggregates which are observable in later stages of the disease. The exact nature of the aggregates, whether toxic, protective, or insignificant, is unclear.
# A stable PC12 cell line containing a gene fusion of Exon 1 of the Huntingtin gene linked to GFP under the control of the inducible ecdysone promoter were used as the cell-based model of Huntington Disease for high throughput screening. Exon 1 of the Huntingtin gene contained an expansion of 103 polyglutamines (Q103) which, when expressed, caused cell death and distinct, bright GFP aggregates. The amount of cell death and the size and intensity of GFP aggregates increased over time and induction level. The cell death were quantified with a measurement of ATP content in the cells. A maximal 40-50% of cell death was observed when the Huntington gene was induced in this cell line.
# We optimized this assay in a homogeneous 1536 well format. A quantitative high throughput screen (qHTS) was conducted on the PC12 cells which were induced to express the toxic fusion construct. Small molecules which prevented cell death were identified by using a luminescent ATP quantification method (Perkin Elmer's ATPlite).
# PC12 cells stably containing a construct with an ecdysone inducible promoter expressing GFP fused to the exon 1 of HTTQ103 (Huntington protein which containing a 103 ployglutamine expansion) were used.
# NCGC Assay Protocol Summary:
# Sequence, Parameter, Description
# 1, Reagent, 5 uL 1500 cells/well 1536 TC treated White clear bottom plate
# 2, Compound, 23 nL Tebufenozide inducer (100 nM final) to all columns
# 3, Compound, 23 nL 40 uM to 0.5 nM Libraries
# 5, Reagent, 5 ul ATPLite cell death assay reagent
# 6, Detector, 4 sec integration with a Viewlux Luminescent
# Media consisted of phenol red free DMEM + 5% equine serum (Hyclone # SH30072.03 ), 5% supplemented Bovine Calf Serum (Hyclone # SH30074.03 ), 1x pen/strep, no G418
Compound,"cytoprotection, positive = protection",Potency
Oc1cc(Cl)ccc1Oc1ccc(Cl)cc1Cl,-9.42%,–
O=C1C=C2C=C[C@H]3C[C@@]2(O1)[C@H]1CCCCN31,58%,–
O=C1C=C2C=CC3C[C@@]2(O1)C1CCCCN31 (stereo partly drawn),–,12.6 µM (active)
CC[C@]1(C2=NCCN2)Cc2ccccc2O1,-1.9%,–
C[C@H]1CC[C@@]2(NC1)O[C@@H]1C[C@H]3[C@@H]4CC=C5C[C@@H](O)CC[C@]5(C)[C@@H]4CC[C@]3(C)[C@@H]1[C@@H]2C,3.58%,–
C[C@@]1(CO)[C@H](O)CC[C@@]2(C)[C@H]1CC[C@H]1C[C@@H]3C[C@@]12CC[C@]3(O)CO,-47.8%,–
CCC(C)C(=O)OC1C(O)C2C(CN3CC(C)CCC3[C@]2(C)O)C2C[C@]34O[C@@]5(O)C(OC(=O)C(C)(O)CC)CCC3(C)C5C(OC(C)=O)C(OC(C)=O)C4[C@@]21O (stereo partly drawn),-18.1%,–
O=C1C=C2C=C[C@H]3C[C@]2(O1)[C@@H]1CCCCN13,66.7%,–
